A short description of assay [1]: NCI Yeast Anticancer Drug Screen. Data for the rad50 strain (AID 155).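 Note: 0% = growth of vehicle-only cultures of the same strain.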 The settings on record: S. cerevisiae rad50 strain growth inhibition, stronger effect = higher value. The essentials:
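Yeast carrying a defined DNA repair defect were exposed to test compounds, and growth was compared with vehicle-treated controls to give percent inhibition.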

Assay [2] can be described thus: NCI Yeast Anticancer Drug Screen. Data for the mec2-1 strain (AID 157). The note with it: S. cerevisiae mec2-1 strain, stronger effect = higher value. The method in brief:
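Mutant yeast (mec2-1) grown with compound; growth inhibition relative to vehicle control reported.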

Assay [3] in a line: NCI Yeast Anticancer Drug Screen. Data for the sgs1 mgt1 strain (AID 161).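 Note: 0% = growth of cultures given vehicle only.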 The note with it: S. cerevisiae sgs1 mgt1 strain, stronger effect = higher value. The essentials: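 Compounds are added to genetically altered yeast, and growth is compared with cultures given vehicle alone to give percent inhibition.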
Assay [4] can be described thus: NCI Yeast Anticancer Drug Screen. Data for the cln2 rad14 strain (AID 165).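 Note: 0% = growth equal to vehicle treated cultures.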 The settings on record: S. cerevisiae cln2 rad14 strain, stronger effect = higher value. The essentials:
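Readout is yeast growth inhibition versus vehicle-treated controls, using a strain with cln2 and rad14 alterations exposed to compound.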

The nature of assay [5]: NCI Yeast Anticancer Drug Screen. Data for the bub3 strain (AID 167). The note with it: S. cerevisiae bub3 mutant strain, stronger effect = higher value. The method in brief:
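Compounds were applied to a genetically altered yeast strain carrying a cell-cycle control defect. Growth inhibition was scored against vehicle-treated controls.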

The nature of assay [6]: NCI Yeast Anticancer Drug Screen. Data for the mlh1 rad18 strain (AID 175). The settings on record: S. cerevisiae mlh1 rad18 strain growth inhibition, stronger effect = higher value. The method in brief:
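Genetically defined yeast (DNA repair-deficient) exposed to compounds; growth inhibition determined relative to vehicle.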

Where [7] appears, read: at 5.0 µM (retest, dose inferred, filed as 0.5).
The mark [8] stands for this setting: at 50.0 µM (retest, dose inferred, filed as 5.0).

Compounds without any hit were thinned out: in the full panel of roughly 79,000, 15% have a hit. Values without a mark were called inactive. The source made the active and inactive calls. Cut-off read from the data, not from the text of the source: active = growth inhibition above about 70%; inactive = the rest.

As for `Nc1ccc2nc(Nc3ccc(Cl)c(Cl)c3)cnc2c1`, the growth inhibition in assay [1] (setting [7]) is -17%; in assay [1] (setting [8]), 97% (active); in assay [1] (at 50.0 µM), 85.7% (active); in assay [2] (setting [7]), -1%; in assay [2] (setting [8]), 97% (active); in assay [2] (at 50.0 µM) it was 86.5% (active). Moreover, the growth inhibition in assay [3] (setting [7]) is 7%; in assay [3] (setting [8]) it was 97% (active); in assay [3] (at 50.0 µM), 87.7% (active); in assay [4] (setting [7]), 14%; in assay [4] (setting [8]), 97% (active); in assay [4] (at 50.0 µM) it was 87.2% (active). Moreover, the growth inhibition in assay [5] (setting [7]) was 28%; in assay [5] (setting [8]), 95% (active); in assay [5] (at 50.0 µM), 83.8% (active); in assay [6] (setting [7]) it was 25%; in assay [6] (setting [8]), 87% (active); in assay [6] (at 50.0 µM), 80.8% (active).

Consider `O=C(c1ccc(Br)cc1)C1N=NCC1c1ccccc1` (stereo not drawn), for which the growth inhibition is 1% in assay [1] (setting [7]); 36% in assay [1] (setting [8]); -4.75% in assay [1] (at 50.0 µM); 9% in assay [2] (setting [7]); 52% in assay [2] (setting [8]); 64.7% in assay [2] (at 50.0 µM). Further, the growth inhibition in assay [3] (setting [7]) is 4%; in assay [3] (setting [8]), -14%; in assay [3] (at 50.0 µM) it was 64.7%; in assay [4] (setting [7]) it was 6%; in assay [4] (setting [8]), 65%; in assay [4] (at 50.0 µM), 12.8%. Moreover, the growth inhibition in assay [5] (setting [7]) was 0%; in assay [5] (setting [8]), 59%; in assay [5] (at 50.0 µM), 86.3% (active); in assay [6] (setting [7]) it was -4%; in assay [6] (setting [8]), 64%; in assay [6] (at 50.0 µM), 80.2% (active).

Regarding `O=C(O)CCC/C(=N\Nc1ccccc1)C(=O)O`, the growth inhibition is 5% in assay [1] (setting [7]); 97% (active) in assay [1] (setting [8]); 98.5% (active) in assay [1] (at 50.0 µM); 2% in assay [2] (setting [7]); 99% (active) in assay [2] (setting [8]); 99.2% (active) in assay [2] (at 50.0 µM). Further, the growth inhibition was 6% in assay [3] (setting [7]); 97% (active) in assay [3] (setting [8]); 98.7% (active) in assay [3] (at 50.0 µM); 0% in assay [4] (setting [7]); 99% (active) in assay [4] (setting [8]); 97.4% (active) in assay [4] (at 50.0 µM). The growth inhibition was 1% in assay [5] (setting [7]); 98% (active) in assay [5] (setting [8]); 99% (active) in assay [5] (at 50.0 µM); 7% in assay [6] (setting [7]); 98% (active) in assay [6] (setting [8]); 98.3% (active) in assay [6] (at 50.0 µM).

`Oc1ccc(N(Cc2ccccc2)Cc2ccccc2)cc1`: the growth inhibition was 4% in assay [1] (setting [7]); 47% in assay [1] (setting [8]); 98.2% (active) in assay [1] (at 50.0 µM); 4% in assay [2] (setting [7]); 58% in assay [2] (setting [8]); 97.9% (active) in assay [2] (at 50.0 µM). Further, the growth inhibition in assay [3] (setting [7]) was 6%; in assay [3] (setting [8]) it was 40%; in assay [3] (at 50.0 µM), 98.4% (active); in assay [4] (setting [7]) it was 0%; in assay [4] (setting [8]), 93% (active); in assay [4] (at 50.0 µM), 97.7% (active). Besides, the growth inhibition was 7% in assay [5] (setting [7]); 89% (active) in assay [5] (setting [8]); 97.6% (active) in assay [5] (at 50.0 µM); 6% in assay [6] (setting [7]); 69% in assay [6] (setting [8]); 97.3% (active) in assay [6] (at 50.0 µM).

Turning to `CC(C)(C)C(OC(=O)Nc1ccccc1)C(C)(C)C`, the growth inhibition in assay [1] (setting [7]) is -1%; in assay [1] (setting [8]), 29%; in assay [1] (at 50.0 µM) it was -0.7%; in assay [2] (setting [7]) it was -18%; in assay [2] (setting [8]) it was -5%; in assay [2] (at 50.0 µM), -2.2%. The growth inhibition is 4% in assay [3] (setting [7]); 8% in assay [3] (setting [8]); -9.55% in assay [3] (at 50.0 µM); 9% in assay [4] (setting [7]); 16% in assay [4] (setting [8]); -61.5% in assay [4] (at 50.0 µM). Also, the growth inhibition is -1% in assay [5] (setting [7]); 37% in assay [5] (setting [8]); 5.1% in assay [5] (at 50.0 µM); 9% in assay [6] (setting [7]); 36% in assay [6] (setting [8]); 6.25% in assay [6] (at 50.0 µM).

Consider `O=C/C=C/c1cc([N+](=O)[O-])ccc1Cl`, for which the growth inhibition in assay [1] (setting [7]) is -138%; in assay [1] (setting [8]) it was 77% (active); in assay [1] (at 50.0 µM), 81.5% (active); in assay [2] (setting [7]), -47%; in assay [2] (setting [8]) it was 79% (active); in assay [2] (at 50.0 µM), 79.5% (active). The growth inhibition is -59% in assay [3] (setting [7]); 83% (active) in assay [3] (setting [8]); 57.4% in assay [3] (at 50.0 µM); -55% in assay [4] (setting [7]); 46% in assay [4] (setting [8]); 46.1% in assay [4] (at 50.0 µM). Further, the growth inhibition in assay [5] (setting [7]) was -80%; in assay [5] (setting [8]) it was 65%; in assay [5] (at 50.0 µM), 79.2% (active); in assay [6] (setting [7]), -137%; in assay [6] (setting [8]), 86% (active); in assay [6] (at 50.0 µM), 93.3% (active).

The record behind these values is PubChem BioAssay (NCI).
